Inconclusive results are not listed. The source made the active and inactive calls. The calls were made as follows: active = hit-call score of the fitted dose curve at least 0.9, where 1 is the maximum; inconclusive = response in the unintended direction; inactive = score below 0.9.
These compounds were tested on sulfotransferase (SULT2A), SULT2A1 (gene 6822) (assay: CLD_SULT2A_24hr: CellzDirect (CLD) Gene Expression Assay for sulfotransferase (SULT2A) at 24 hours (AID 2283694);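 as to AC50: potency for increased SULT2A1 mRNA level as induction over DMSO baseline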).
Protocol: CLD_24hr is a cell-based, multiplexed-readout assay that uses hepatocyte, a human liver primary cell, with measurements taken at 24 hours after chemical dosing in a 96-well plate.CLD_SULT2A_24hr is one of 16 assay component(s) measured or calculated from the CLD_24hr assay. It is designed to make measurements of mRNA induction, a form of inducible reporter, as detected with chemiluminescence signals by Quantitative Nuclease Protection Assay (qNPA) technology.Data from the assay component CLD_SULT2A_24hr was analyzed at the endpoint, CLD_SULT2A_24hr, in the positive analysis fitting direction relative to DMSO as the negative control and baseline of activity. Using a type of inducible reporter, gain-of-signal activity can be used to understand changes in the reporter gene as they relate to the gene SULT2A1. Furthermore, this assay endpoint can be referred to as a primary readout. To generalize the intended target to other relatable targets, this assay endpoint is annotated to the transferase intended target family, where subfamily is sulfotransferase.
Human hepatocyte cultures were treated daily for two consecutive days with fresh dosing solutions containing appropriate concentrations of the 320 ToxCast chemicals (chemical identities were blinded to CellzDirect and other ToxCast collaborators), vehicle control (0.2% DMSO), and positive control inducers as summarized in Table 1. Due to the large number of treatment groups and chemicals examined, the ToxCast chemicals were divided into two groups (spanning two independent cultures of hepatocytes from separate donor preparations (Hu778: ToxCast plates 1 and 2; Hu776: ToxCast plates 3 and 4). Each preparation of human hepatocyte cultures was treated with respective vehicle control, medium only control, set of six positive controls/reference chemicals for the five hepatic receptor pathways, and a subset of eight of the ToxCast chemicals (indoxacarb, pyrithiobac-sodium, norflurazon, cyhalofop-butyl, methomyl, thiram, acetochlor, and propiconazole). These replicate data, coupled with internal replicates designed within the blinded ToxCast chemical library, provided additional data to evaluate interindividual differences between hepatocyte preparations and their potential impact on chemical profiles.Cell morphology and integrity were evaluated using phase-contrast microscopy as an indicator of hepatocyte cell health (Tyson & Green, 1987). Cultures for each treatment group (i.e., media, vehicle [0.2% DMSO], positive control inducers [multiple concentrations], and the ToxCast chemicals [multiple concentrations]) were observed and cell morphology was assessed relative to vehicle control cultures at each harvest time point (0, 6, 24, or 48 h). […] Images were evaluated at the conclusion of the study to assess changes in cell integrity and account for the effects of chemical exposure on uncharacteristic changes in concentration-dependent gene expression profiles. The results from these determinations of apparent cytotoxicity were annotated (yes/no) alongside the corresponding qNPA data for reference.At the conclusion of each treatment period, hepatocyte cultures (96-well) were washed with 1 volume of HBSS, lysed by addition of 25 ul ArrayPlate lysis buffer (HTG, Tucson, AZ), and 70 ul/well of Denaturation Oil, denatured by incubation at 95C for 10 min, and frozen at approximately -70C until analysis by nuclease protection assay (qNPA) (Roberts et al., 2007). For qNPA analysis, cell lysates were thawed at 50C for approximately 30 min, qNPA probes were added, and samples were incubated at 95C for 10 min to begin the detection process by denaturing the target RNA, dissociating the duplexes and secondary structure hybridization. At the conclusion of the hybridization period, S1 nuclease reagent was added to each sample to digest all nonprotected nucleotides at 50C for 60-90 min. […]

Structure (SMILES)	outcome	AC50
COCC(C)N(C(=O)CCl)c1c(C)csc1C (stereo not given)	inactive	–
CC(C)Oc1cccc(NC(=O)c2ccccc2C(F)(F)F)c1	inactive	–
C=C(C)CN(CC)c1c([N+](=O)[O-])cc(C(F)(F)F)cc1[N+](=O)[O-]	inactive	–
COC(=O)N(C(=O)N1CO[C@@]2(C(=O)OC)Cc3cc(Cl)ccc3C2=N1)c1ccc(OC(F)(F)F)cc1	inactive	–
CC1(C)C(C=C(Cl)Cl)C1C(=O)OC(C#N)c1cccc(Oc2ccccc2)c1 (stereo not given)	inactive	–
CC(C)(C)C(=O)C(Oc1ccc(Cl)cc1)n1cncn1 (stereo not given)	inactive	–
CCCN(CC)CC1COC2(CCC(C(C)(C)C)CC2)O1 (stereo not given)	–	3.97 µM (active)
Cc1cc(C)nc(Nc2ccccc2)n1	inactive	–
Clc1cccc(C(Cl)(Cl)Cl)n1	inactive	–
CCCCOCN(C(=O)CCl)c1c(CC)cccc1CC	inactive	–
CCCCC(O)(Cn1cncn1)c1ccc(Cl)cc1Cl (stereo not given)	inactive	–
COc1cc(Cl)c(OC)cc1Cl	inactive	–
CCNP(=S)(OC)O/C(C)=C/C(=O)OC(C)C (stereo not given)	inactive	–
CCOc1cc(C(C)(C)C)ccc1C1COC(c2c(F)cccc2F)=N1 (stereo not given)	inactive	–
COCC(=O)N(c1c(C)cccc1C)C(C)C(=O)OC (stereo not given)	inactive	–
CO/N=C(/C1=NOCCO1)c1ccccc1Oc1ncnc(Oc2ccccc2Cl)c1F	inactive	–
O=c1n(Cl)c(=O)n(Cl)c(=O)n1Cl	inactive	–
COC(=O)NC(=S)Nc1ccccc1NC(=S)NC(=O)OC	inactive	–
COC(=O)NS(=O)(=O)c1ccc(N)cc1	inactive	–
CCN(CC)c1nc(C)cc(OP(=S)(OC)OC)n1	inactive	–

Structure (SMILES)	outcome	AC50
CCCC(=NOCC)C1=C(O)CC(CC(C)SCC)CC1=O (stereo not given)	inactive	–
COP(=S)(OC)SCn1nnc2ccccc2c1=O	inactive	–
Cc1nc(N(C)C)nc(OC(=O)N(C)C)c1C	inactive	–
CCSC(=O)N1CCCCCC1	inactive	–
COCc1cnc(C2=NC(C)(C(C)C)C(=O)N2)c(C(=O)O)c1 (stereo not given)	inactive	–
COC(=O)c1c(C(F)F)nc(C(F)(F)F)c(C2=NCCS2)c1CC(C)C	–	20 µM (active)
CC(C)NC(=O)N1CC(=O)N(c2cc(Cl)cc(Cl)c2)C1=O	inactive	–
Nc1c(Cl)c(Cl)nc(C(=O)O)c1Cl	inactive	–
CC(C)N1C(=O)N(c2ccccc2)CSC1=NC(C)(C)C	inactive	–
CCN(CC)C(=O)C(C)Oc1cccc2ccccc12 (stereo not given)	inactive	–
OC(c1ccc(Cl)cc1)(c1ccc(Cl)cc1)C(Cl)(Cl)Cl	–	20 µM (active)
CCOP(=S)(OCC)Oc1nc(Cl)n(C(C)C)n1	inactive	–
CN=C=S	inactive	–
COP(=O)(OC)O/C(C)=C/C(=O)N(C)C	inactive	–
CCCCC(C#N)(Cn1cncn1)c1ccc(Cl)cc1 (stereo not given)	inactive	–
CC1(C)CCC(=Cc2ccc(Cl)cc2)C1(O)Cn1cncn1 (stereo not given)	inactive	–
CCOP(=O)(OCC)Oc1nc(Cl)c(Cl)cc1Cl	inactive	–
CSC(=O)c1c(C(F)F)nc(C(F)(F)F)c(C(=O)SC)c1CC(C)C	–	7.07 µM (active)
CC(C)C1(C)N=C(c2ncccc2C(=O)O)NC1=O (stereo not given)	inactive	–
O=C(O)c1c(Cl)ccc2cc(Cl)cnc12	inactive	–

— PubChem BioAssay (EPA / NIEHS)
